Test results reported in PubChem BioAssay AID493030 (The Scripps Research Institute Molecular Screening Center, 2011).
In all, about 2,300 compounds went through this assay and about 1,500 (65%) were called active.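 Rule for the calls: active = mean inhibition over three repeats above a set limit taken from the earlier primary screen (cut at about 30% in these data); inactive = the rest.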 The set was probably picked from earlier hits. Only a selection was taken, and actives are over-represented in it overall.

Target: Platelet-activating factor acetylhydrolase 2, cytoplasmic (Homo sapiens) (UniProt Q99487)
Assay: inhibition of cytoplasmic PAF acetylhydrolase 2 – biochemical, fluorescence polarization, human, confirmation (AID 493030);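 note: inhibitor blocks binding of rhodamine activity probe so polarization falls; 0% = enzyme with DMSO and 100% = wells lacking PAFAH2 protein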
Conditions: recombinant PAFAH2, FP-rhodamine activity probe, at 3.39 µM, stronger effect = higher value

Row | SMILES | inhibition
1 | COc1cccc(N2C(=O)NC(=O)/C(=C\c3cn(C)c4ccccc34)C2=O)c1 | 36.5% (active)
2 | Cc1cccc(N2C(=O)NC(=O)/C(=C\c3cnn(-c4ccccc4)c3)C2=O)c1 | 35.3% (active)
3 | O=C(COC(=O)c1ccccc1)Nc1ccc(Cl)cc1C(=O)c1ccccc1 | 39.7% (active)
